Records with an inconclusive call do not appear. Values without a mark were called inactive. Calls come from the whole dose curve.

We go through four compounds from PubChem BioAssay AID720518 (National Center for Advancing Translational Sciences (NCATS), 2013).

The test in a line: qHTS for Inhibitors of Cell Surface uPA Generation: Wild-type Protective Antigen (WT-PrAg) Counterscreen for Cherry-picked Compounds. Note: 0% is about no effect. Conditions: cells, WT protective antigen toxicity counterscreen; series mostly up to 115 µM; activity (protection): at the top concentration. In general terms: qHTS replaces the single test concentration by a dilution series.
Regarding `CCn1c(=O)cc(C(=O)OC)sc1=Nc1ccc(F)c(F)c1`, the “activity (protection)” value was -2.26%.

For the compound `Fc1cccc(Cl)c1CSc1ccc(-c2cccnc2)nn1`, the “activity (protection)” value was -1.61%.

`O=C(Cc1ccccc1)Nc1ccc(NC(=O)c2ccccc2)c(Cl)c1`: the “activity (protection)” value was -1.13%.

Turning to `Cc1cccc(N2CCN(Cc3ccc(Br)o3)CC2)c1C`, the “activity (protection)” value is 2.05%.
